Out of some 370,000 compounds screened, about 3,700 (1%) were called active.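 How the source made its calls: active means activation above the mean over all tested compounds plus 3 SD (cut at about 0.9% in these data); inactive means the rest.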 The sample as a whole holds a higher share of actives than the screen did.

This assay has as its system Nuclear hormone receptor DAF-12 (Strongyloides stercoralis). Nature of the assay: ssDAF-12 driven luciferase reporter activation – cell-based, luminescence, HEK293, GRIP1 co-expression, lit1-tk-luc, primary screen (AID 652126).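 Further: 0% = DMSO-only wells and 100% = 3 µM delta7-dafachronic acid wells.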 The settings on record: HEK293 ssDAF-12/GRIP1 lit1-tk-luc reporter, at 6.8 µM, active compounds read high, % of 3 µM dafachronic acid response. Background: In a reporter assay the amount or activity of a reporter protein is the signal.
As for `COc1ccc(C2CC(=O)n3c(nc4ccccc43)S2)cc1OC` (configuration not stated), the activation was -1.19% (inactive).

Take `CCC1C(=O)c2ccccc2N(C)C1=O` (configuration not stated): the activation was -0.91% (inactive).

Turning to `O=C(CSc1nnc(-c2ccccn2)n1-c1ccc(Cl)cc1)Nc1ccccc1-c1ccccc1`, the activation is -1.33% (inactive).

With `Cc1nn(-c2ccc([N+](=O)[O-])cc2)c(N)c1-c1ccccc1`, the activation is 0.95% (active).

Take `C#CCCN([C@H](C(=O)OC)C(C)C)S(=O)(=O)c1ccc(F)cc1Br`: the activation was -1.1% (inactive).

`Cc1ccc(S(=O)(=O)Nc2nc3ccccc3nc2N2CCc3ccccc3C2)cc1`: the activation was 1.37% (active).

Turning to `COc1ccnc(Oc2ccccc2)n1`, the activation was -0.92% (inactive).

In the case of `CCC(=O)Nc1ccc2c(c1)C(=O)N(C)[C@@H]1CC[C@@H](CC(=O)NCCc3ccccc3)O[C@H]1CO2`, the activation is -0.55% (inactive).

As for `O=C(c1ccccc1)c1cc(-c2ccccn2)c(N2CCOCC2)s1`, the activation is -1.53% (inactive).

For `Cc1nnsc1C(=O)NCc1c(F)cccc1Cl`, the activation is -0.35% (inactive).

Turning to `COc1ccc(CN(CCN2CCOCC2)C(=O)c2ccc(C)cc2)cc1OC`, the activation is -0.08% (inactive).

Regarding `CCN(CC)C(=O)CC[C@H]1CC[C@]2(CCCN(Cc3ccc(Cl)cc3)C2)O1`, the activation is -0.21% (inactive).

As for `C[C@@H]1COc2cccc(N3CCCC3)c2S(=O)(=O)N1C`, the activation is -1.35% (inactive).

Regarding `O=C(COc1ccccc1Cl)Nc1ccc(C(=O)c2ccc(C(=O)O)cc2)cc1`, the activation was -1.01% (inactive).

Take `C=CS(=O)(=O)N(Cc1nnn(Cc2ccccc2)c1Br)[C@H](C(=O)OC)C(C)C`: the activation was -1.75% (inactive).

As to `COc1ccc(/C=C2\CC3(OC(C)=O)CCCN2C3)cc1` (configuration not stated), the activation is -1.25% (inactive).

As to `CC1CCN(C(=O)COC(=O)c2cc(=O)[nH]c3ccccc23)CC1`, the activation is -0.23% (inactive).

As to `CC(C)(O)C#Cc1ccc(C(=O)N2CCC(C(N)=O)(N3CCCCC3)CC2)cc1`, the activation is 1.03% (active).

As for `Cc1noc(C)c1/C=N/Nc1ccc2ccccc2n1`, the activation is 1.61% (active).

As to `Cc1ccc2cc(/C=N/Nc3ccc(C(=O)O)cc3)c(Cl)nc2c1`, the activation was 0.95% (active).

In the case of `COc1ccccc1NC(=O)c1cc(Cl)nnc1Cl`, the activation was -0.66% (inactive).

As to `COCC(=O)N[C@@H]1C[C@@H]2O[C@@H](CO)CC[C@@H]2O[C@@H]1CCc1ccc(-c2ccccc2)cc1`, the activation was -1.17% (inactive).

Regarding `Cc1ccc(OCc2nc3ccccc3n2C)cc1`, the activation was 0.93% (active).

Turning to `COc1ccc(CSc2nnc(SCC(=O)Nc3ccccc3C(F)(F)F)s2)cc1`, the activation was -1.22% (inactive).

On to `C=CCN(Cc1ccc2c(c1)OCO2)C(C#CC1CC1)C(C)(C)C` (configuration not stated), for which the activation is -1.38% (inactive).

Take `O=C(c1cn2ccccc2n1)N1CCc2c([nH]c3ccccc23)C1c1ccccn1` (configuration not stated): the activation is 0.91% (active).

As for `CSc1nc(C)nc(C2CC2)c1C#N`, the activation was -1.49% (inactive).

For `FC(F)(F)c1cccc(Cn2ccc3ccc(-c4ccc5ccn(Cc6ccccc6)c5c4)cc32)c1`, the activation was -1.17% (inactive).

Consider `Cc1nc2ccc(C(=O)N3CCSCC3)cc2s1`, for which the activation is -1.17% (inactive).

Take `COC(=O)[C@H](C(C)C)N(CCCc1cn(Cc2ccccc2)nn1)S(=O)(=O)c1ccc(F)cc1Br`: the activation is -2.17% (inactive).

In the case of `COC(=O)C1CN(Cc2ccc(F)cc2)CCS(=O)(=O)N1Cc1ccc(Cl)cc1` (configuration not stated), the activation was -1.29% (inactive).

Take `Cc1ccccc1CS(=O)(=O)Cc1ccc(C(=O)Nc2ccc(Cl)cc2)o1`: the activation is -2.4% (inactive).

For the compound `CCOC(=O)/C=C/c1ccccc1O`, the activation is -1.38% (inactive).

As for `O=c1onc(-c2c(F)cccc2F)n1-c1ccccc1Cl`, the activation was 1.01% (active).

Consider `Cc1cc(OC(=O)c2ccccc2Cl)ccc1N1C(=O)CCC1=O`, for which the activation is -1.58% (inactive).

For the compound `O=C(Nc1cc(Cl)cc(Cl)c1)OCCN1CCCC12CCC(c1ccccc1)CC2` (configuration not stated), the activation is -1.99% (inactive).

Consider `COc1ccccc1OCc1nnc(SCC(N)=O)n1-c1ccccc1`, for which the activation is -1.54% (inactive).

For the compound `O=C(CSc1nc2ccccc2s1)N=Nc1c(O)[nH]c2ccccc12`, the activation was -1.23% (inactive).

Take `CCOc1ccc(Oc2c(Cl)cnn(-c3ccc(C)cc3)c2=O)cc1`: the activation is -1.17% (inactive).

With `CN[C@H]1C[C@H]2c3cc(N4CCOCC4)ccc3CCN2C[C@H]1[C@H](C)O`, the activation is -1.27% (inactive).

Regarding `CCn1c(SCC(C)=O)nc2sc3c(c2c1=O)CCCC3`, the activation was -2.16% (inactive).

For `O=C(NC1CCCC1)C1CSCCS(=O)(=O)N1Cc1ccccc1` (configuration not stated), the activation was -1.05% (inactive).

For `O=C(CNC(=O)c1ccccc1)OC(C(=O)Nc1cc([N+](=O)[O-])ccc1F)c1ccccc1` (configuration not stated), the activation is -2.1% (inactive).

Take `O=C(Nc1ccc2c(c1)OCCO2)C1c2ccccc2OCC(=O)N1Cc1ccccn1` (configuration not stated): the activation is -0.32% (inactive).

With `O=C(NCCCNC(=O)c1ccccc1Cl)c1cnccn1`, the activation is -0.77% (inactive).

As for `COc1ccc([C@H]2CC(=O)C=C(c3ccc(C)cc3)C2)cc1`, the activation is -0.86% (inactive).

Take `Cn1c(-c2ccco2)nc2cc3ccccc3cc21`: the activation is 1.86% (active).

For the compound `COc1cccc(Cn2cc(COC(=O)Nc3ccc(F)cc3)nn2)c1`, the activation was -0.68% (inactive).

Regarding `COc1ccccc1C(=O)COC(=O)CSCC(=O)Nc1cc(C)on1`, the activation was 1.36% (active).

For the compound `COc1ccc(C(=O)NCC[N+](C)(C)C)cc1`, the activation is -0.25% (inactive).

As to `COc1ccc2c(c1)c(C(=O)N/N=C/c1cccs1)c(C)n2C`, the activation was 1.69% (active).

With `COc1ccc(C(=O)Nc2sc(C)c(C)c2CN2CCOCC2)cc1`, the activation is 1.65% (active).

With `COc1cccc(C(=O)NNS(=O)(=O)c2ccc(F)cc2)c1`, the activation was -1.09% (inactive).

For the compound `COC(=O)c1cccc(Cn2ccc3ccc(-c4ccc5ccn(C(=O)C6CCCCC6)c5c4)cc32)c1`, the activation is -1.1% (inactive).

With `CCOC(=O)C1(Cc2ccccc2)CCN(Cc2cn(C(C)=O)c3ccccc23)CC1`, the activation is 0.62% (inactive).

On to `CS(=O)(=O)N(CC(=O)N/N=C/c1ccccn1)c1ccc(Oc2ccccc2)cc1`, for which the activation is -0.77% (inactive).

`Cc1nc2ccc(C(=O)N3CCN(C(=O)C(C)(C)C)CC3)cc2n1C1CCCC1`: the activation is -1.22% (inactive).

On to `COCc1ccc(C(=O)N2CCc3c([nH]c4ccccc34)C2c2ccccn2)s1` (configuration not stated), for which the activation is -2.05% (inactive).

Take `Cc1ccc(OCc2nnc(SC/C=C/c3ccccc3)n2Cc2ccco2)cc1`: the activation is -1.7% (inactive).

Take `O=C(O)c1ccc(N/N=C/c2cn(-c3ccccc3)nc2-c2cccs2)cc1`: the activation is 1.45% (active).

Turning to `Cc1ccc2nc(-c3ccccc3)c(CC3CCCCC3)n2c1`, the activation is 1.3% (active).

Turning to `O=C(CSc1nc2c(c(=O)[nH]1)CCCC2)N1CCCCC1`, the activation is -1.67% (inactive).

Regarding `CC(=O)N1CCc2cc(S(=O)(=O)NCCC(=O)N3CCCC3)ccc21`, the activation is -0.66% (inactive).

`Cc1ccccc1OCc1nnc(SCC(=O)N2c3ccccc3Sc3ccc(Cl)cc32)o1`: the activation is -1.28% (inactive).

With `Cc1ccc(-c2nc3c(C)cc(Br)cn3c2Cc2ccccc2)cc1`, the activation was -0.47% (inactive).

In the case of `CC(=O)O[C@@]1(C(C)=O)CCC2[C@H]3C=C(C)C4=CC(=O)CC[C@@]4(C)C3CC[C@]21C` (some centres not stated), the activation is -1.19% (inactive).

Turning to `O=C(C1CCN(S(=O)(=O)c2ccccc2)CC1)N1CCN(C2CCCCC2)CC1`, the activation was -1.32% (inactive).

Consider `CC(C)C(=O)Nc1ccc2c(c1)oc1ccccc12`, for which the activation was 1.28% (active).

On to `C=CCOC/C=C/C#CCN(CC=C)Cc1ccc(OC)cc1OC`, for which the activation is -0.87% (inactive).

Turning to `Cc1ccc(S(=O)(=O)N2CCN(CC(=O)N/N=C/c3ccc(Br)s3)CC2)cc1`, the activation is -1.5% (inactive).

In the case of `O=S1(=O)c2ccc(Br)cc2OC[C@@H](Cc2ccccc2)N1Cc1cn(Cc2ccco2)nn1`, the activation was -1.35% (inactive).

As for `CC1=C(N2CCN(c3ncccn3)CC2)CCC1=O`, the activation was -1.32% (inactive).

For `COC(=O)[C@]12C[C@H](CC(=O)NCCCN3CCCC3=O)C(=O)N(CCc3ccc(OC)c(OC)c3)C1=C[C@H](COCc1ccccc1)O[C@@H]2C`, the activation was -0.18% (inactive).

As to `COC(=O)c1c(NC(=O)COC(=O)[C@@H](NS(=O)(=O)c2ccccc2)C(C)C)sc2c1CCC2`, the activation was -1.44% (inactive).

As for `COc1c(N2CCN(C(=S)Nc3ccccc3F)C(C)C2)c(F)cc2c(=O)c(C(=O)O)cn(C3CC3)c12` (configuration not stated), the activation was -0.28% (inactive).

As for `Cc1ccc(-c2nnc(-n3nnc4ccccc43)c3ccccc23)cc1`, the activation was -1.26% (inactive).

As to `Cc1ccc(NC(=S)NNC(=O)CSc2nnc(SCc3ccccc3Cl)s2)cc1`, the activation was -1.2% (inactive).

In the case of `O=C(CN(C(=O)CCC(=O)Nc1nccs1)c1ccc(F)cc1)NCc1ccc2c(c1)OCO2`, the activation is -0.97% (inactive).

For `Cc1ccc(S(=O)(=O)N2[C@@H](c3cccc(Cl)c3)C(C(=O)O)=CC[C@H]2c2ccc(Cl)c(Cl)c2)cc1`, the activation was -1.12% (inactive).

As for `COc1ccc(C2Nc3ccccc3C(=O)N2Cc2cccs2)cc1COc1c(C)cccc1C` (configuration not stated), the activation is -0.82% (inactive).

Take `O=C(NC(=O)c1ccccc1)Nc1ccccc1O`: the activation was 2.39% (active).

For `O=C(O/N=C(/c1ccccc1)c1ccncc1)c1ccccc1[N+](=O)[O-]`, the activation is -0.74% (inactive).

As for `CN(C(N)=NC(=O)/C=C/c1ccccc1)C(C#Cc1ccccc1)Cc1ccccc1` (configuration not stated), the activation was -1.31% (inactive).

On to `CSCCNC(=O)c1ccc2nc(Cc3ccccc3F)oc2c1`, for which the activation is 1.4% (active).

Turning to `O=C(Nc1ccc(Br)cc1)OCCN1C(=O)CCC12CCC(c1ccccc1)CC2` (configuration not stated), the activation is -0.35% (inactive).

For the compound `CN(C)[C@H]1CCN(c2cccc3c2S(=O)(=O)N2CC[C@H](C2)O3)C1`, the activation was -0.74% (inactive).

For `O=C(CN1C(=O)CCS(=O)(=O)c2ccccc21)NCc1ccc(F)cc1`, the activation is -1.14% (inactive).

The values above are taken from PubChem BioAssay AID652126 (The Scripps Research Institute Molecular Screening Center, 2013).
